From PubChem BioAssay
Sampled rows, rich in hits. Any-hit rate of the full collection: about 3%.
Casp1 inh: caspase-1 (human) inhibition, allosteric or competitive; Caspase-1 enzyme, Ac-WEHD-AFC fluorogenic rate; Potency, µM (doses to about 57.5 µM), for the others: at the top dose activity change, negative = inhibition, usual class: inhibitors; 75,000 compounds, 0.03% hits;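 note: plate controls were vehicle for no effect and no substrate for full effect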
Casp7 inh: caspase-7 (human) inhibition, allosteric or competitive; P55210; recombinant caspase-7, Ac-DEVD-AFC fluorescence rate; Potency, µM (titrated, usually from 57.5 µM), for inactives: at the highest dose activity change, negative = inhibition, most hits filed as inhibitors; 75,000 compounds, 0.02% hits; active = well fitted inhibition curve with a large enough effect in the main read-out, with a control signal flat, not every such curve was filed as active; inconclusive = small, poorly fitted or top-dose-only effect, or a change in a side signal; note: % of control where 0% means no effect
HEK293 cAMP cs: counter-screen for TSHR agonists: cAMP increase in parental HEK293; parental HEK293 CNG cAMP sensor, membrane potential fluorescence; Potency, µM (series often up to 57.1 µM), for the others: at the top dose activation, usual class: activators; 73,000 compounds, 2.5% hits; AID 938; note: % of control where 0% means no effect; nearly all actives have a fitted effect of over 55% in size
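Counterscreen for endogenous-receptor signalling: CNG-channel HEK 293 cells report cAMP rise by membrane depolarization. After 60 min dye equilibration with 100 uM RO 20-1724, compounds incubated 30 min before bottom-read fluorescence at 590 nm.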
15-hLO inh: inhibitors of human 15-lipoxygenase (ALOX15); Potency, µM (titrated, usually from 57.1 µM), for the others: top-dose activity change, negative = inhibition, most hits filed as inhibitors; P16050; purified 15hLO-1, xylenol orange hydroperoxide absorbance; 74,000 compounds, 1.4% hits; note: % is set by controls: 0 for no effect and ±100 for the full control effect; nearly all actives have a fitted effect of over 55% in size
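Quantitative HTS in 25 mM Hepes pH 7.5 containing 0.01% Triton X-100: human 15hLO-1 at 40 nM, arachidonic acid at 50 uM, 6 min turnover. Product quantified via ferrous oxidation/xylenol orange, 573:405 nm absorbance ratio.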
TSHR agonist: TSH receptor (human) agonism; P16473; HEK293-CNG-TSHR cells (CNG channel as cAMP sensor), membrane potential dye, cAMP; Potency, µM (series often up to 57.1 µM), for inactives: at the highest dose activation, actives largely listed as activators; 73,000 compounds, 0.48% hits; AID 926; active = well fitted activation curve with a large enough effect in the main read-out, with a control signal flat, not every such curve was filed as active; inconclusive = small, poorly fitted or top-dose-only effect, or a change in a side signal; inactive = no such curve, though single readings can be large or run the other way; % of control where 0% means no effect;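 note: the control signal comes from parental cells without the receptor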
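HEK 293 cells stably expressing TSHR and a modified CNG channel, with CNG-only parental cells as counterscreen, were preloaded 60 min at room temperature with membrane potential dye containing 100 uM RO 20-1724. Compound exposure was 30 min, and depolarization was read as fluorescence at 590 nm.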
ALOX15B inhib: 15-hLO-2 (ALOX15B) enzyme inhibition; purified 15hLO-2, xylenol orange hydroperoxide absorbance; O15296; 110,000 compounds, 0.56% hits; Potency, µM (top dose mostly 57.1 µM), for inactives: at the highest dose activity change, negative = inhibition, most hits filed as inhibitors; note: % is set by controls: 0 for no effect and ±100 for the full control effect; nearly all actives have a fitted effect of over 60% in size
Target sequence (O15296 whole entry, looked up): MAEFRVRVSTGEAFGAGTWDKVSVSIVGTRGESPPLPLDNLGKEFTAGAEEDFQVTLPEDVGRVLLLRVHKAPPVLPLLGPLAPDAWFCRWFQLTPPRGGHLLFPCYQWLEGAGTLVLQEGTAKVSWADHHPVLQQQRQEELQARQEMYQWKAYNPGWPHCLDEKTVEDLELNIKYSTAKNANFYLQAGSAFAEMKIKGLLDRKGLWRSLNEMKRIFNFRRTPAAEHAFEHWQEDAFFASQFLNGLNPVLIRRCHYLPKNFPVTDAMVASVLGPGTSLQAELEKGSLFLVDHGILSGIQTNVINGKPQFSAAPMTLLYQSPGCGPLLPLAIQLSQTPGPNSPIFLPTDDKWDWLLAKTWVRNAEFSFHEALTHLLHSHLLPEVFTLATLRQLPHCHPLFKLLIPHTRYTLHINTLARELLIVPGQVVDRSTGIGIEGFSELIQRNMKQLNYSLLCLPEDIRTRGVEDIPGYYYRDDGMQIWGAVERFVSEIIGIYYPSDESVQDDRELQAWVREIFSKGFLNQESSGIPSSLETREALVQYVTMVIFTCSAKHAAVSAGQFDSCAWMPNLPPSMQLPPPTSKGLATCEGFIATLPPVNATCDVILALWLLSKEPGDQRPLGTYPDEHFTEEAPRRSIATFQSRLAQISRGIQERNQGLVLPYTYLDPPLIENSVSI
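Screening format was qHTS against 50 nM purified 15hLO-2 in Hepes pH 7.5 with detergent. Activity follows hydroperoxide formation from 45 uM arachidonic acid, measured as 573:405 nm absorbance ratio of the ferric-xylenol orange complex.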
Active calls of the source: *; [ ] = dose if it differs, or a comment. Unless noted, calls come from the whole dose curve; as a rule, active = well fitted curve in the direction sought with a large enough effect; inconclusive = small, poorly fitted or top-dose-only effect, or another doubt; inactive = no such curve, though single readings can be large; an effect the other way counts as inactive or inconclusive. Potency is the fitted concentration of half-maximal effect.

Screening Cc1cc(C)c(C#N)c(SCC(=O)CC(=O)OC(C)C)n1 returned Casp1 inh -9%, Casp7 inh -2%, HEK293 cAMP cs 25µM*, 15-hLO inh -3%, TSHR agonist inconclusive and ALOX15B inhib -4%.
Screening COc1cccc(Cn2c(=O)c(CCc3ccccc3)nc3cnc(OC)nc32)c1 returned Casp1 inh -3%, Casp7 inh -5%, HEK293 cAMP cs 16µM*, 15-hLO inh -1%, TSHR agonist inconclusive and ALOX15B inhib -2%.
Cc1occc1-c1nnc(SCC(=O)c2cc3ccccc3oc2=O)o1 was read as Casp7 inh inconclusive, HEK293 cAMP cs 6%, 15-hLO inh 13µM*, TSHR agonist 9% and ALOX15B inhib -8%.
NC(Cc1c[nH]c2ccccc12)C(=O)O (stereo not drawn) was read as Casp1 inh -1%, Casp7 inh -2%, 15-hLO inh 7.9µM* and ALOX15B inhib 10%.
COc1ccc(C2C(C#N)=C(N)OC3=C2C(=O)CC(C)(C)C3)c(OC)c1OC (stereo not drawn) was read as Casp1 inh 1%, Casp7 inh 1%, HEK293 cAMP cs 8%[11.4 µM], 15-hLO inh 2%[11.4 µM], TSHR agonist 7%[11.4 µM] and ALOX15B inhib 9%.
Screening COC(=O)[C@@]1(Cc2ccc(OC)cc2)[C@H]2c3cc(C(=O)N(C)C)n(Cc4ccc(O)c(OC)c4)c3C[C@H]2CN1C(=O)c1ccccc1 returned Casp1 inh -3%, Casp7 inh -4%, HEK293 cAMP cs inconclusive, TSHR agonist inconclusive and ALOX15B inhib inconclusive.
Screening CNNCc1ccc(C(=O)NC(C)C)cc1 returned Casp1 inh -14%[25.7 µM], Casp7 inh 0%[25.7 µM], HEK293 cAMP cs 4%[25.6 µM], 15-hLO inh 7.9µM*, TSHR agonist -16%[25.6 µM] and ALOX15B inhib 4%[25.6 µM].
Screening COc1ccc(N2CCN(c3nc(=S)n(-c4ccccc4)c(C)c3C(C)=O)CC2)cc1 returned Casp1 inh -10%, Casp7 inh -30%, HEK293 cAMP cs -6%, 15-hLO inh 16µM*, TSHR agonist -9% and ALOX15B inhib -4%.
Screening CCC12CCCN3CCC4(C(=C(C(=O)OC)C1)Nc1ccccc14)C32 (stereo not drawn) returned Casp1 inh -7%, Casp7 inh -5%, HEK293 cAMP cs 25µM*, 15-hLO inh -8%, TSHR agonist inconclusive and ALOX15B inhib -16%.
`Nc1ccc(CCNc2ncnc3c2ncn3[C@@H]2O[C@@H](CO)[C@H](O)[C@@H]2O)cc1` gave Casp1 inh 4%, Casp7 inh 1%, HEK293 cAMP cs inconclusive, 15-hLO inh 4%, TSHR agonist inconclusive and ALOX15B inhib -1%.
Screening O=C(CSc1ncn(-c2ccccc2)n1)Nc1ccc(Br)cn1 returned Casp1 inh -2%, Casp7 inh -5%, HEK293 cAMP cs inconclusive, 15-hLO inh 20µM*, TSHR agonist inconclusive and ALOX15B inhib inconclusive.
Cn1c(-c2ccc3c(c2)OCO3)cnc1NCc1cccc(Cl)c1 was read as Casp1 inh 0%, Casp7 inh -3%, HEK293 cAMP cs -74%, 15-hLO inh 20µM*, TSHR agonist inconclusive and ALOX15B inhib 10%.
For CCCC[C@@H]1C[C@H]1C(NC(=O)c1cccnc1)c1ccc(-c2ccccc2)cc1 (stereo partly drawn) the results were Casp1 inh -1%, Casp7 inh -3%, HEK293 cAMP cs inconclusive, TSHR agonist inconclusive and ALOX15B inhib 21%.
Screening Oc1c(C(O)(c2ccccc2)c2ccc3ccccc3c2O)ccc2ccccc12 returned Casp1 inh 0%[11.5 µM], Casp7 inh -3%[11.5 µM], HEK293 cAMP cs -26%[11.4 µM], 15-hLO inh -28%[11.4 µM], TSHR agonist -15%[11.4 µM] and ALOX15B inhib -29%[11.4 µM].
CCCCNc1nc(C)nc2c1nc(-c1ccccc1)n2CC(C)(C)CN(C)C was read as Casp1 inh 1%, Casp7 inh 0%, HEK293 cAMP cs 32µM*, 15-hLO inh 2%, TSHR agonist inconclusive and ALOX15B inhib 48%.
COc1ccc2ccccc2c1C1CC(=O)N2CN(Cc3ccco3)CSC2=C1C#N (stereo not drawn) was read as Casp1 inh -5%, Casp7 inh -13%, HEK293 cAMP cs inconclusive, 15-hLO inh inconclusive, TSHR agonist inconclusive and ALOX15B inhib 13µM*.
CCn1c(SCC(=O)N2CCN(c3ccc(F)cc3)CC2)nc2ccccc2c1=O was read as Casp1 inh 1%, Casp7 inh -1%, HEK293 cAMP cs inconclusive, 15-hLO inh 8%, TSHR agonist inconclusive and ALOX15B inhib 3%.
Fc1ccc(OCc2nc(-c3ccc(Br)o3)no2)c(F)c1 was read as Casp1 inh -1%, Casp7 inh -4%, HEK293 cAMP cs 2.5µM*, 15-hLO inh 7.9µM*, TSHR agonist inconclusive and ALOX15B inhib -20%.
For CCOC(=O)c1cnc2c(C)cccc2c1NCc1ccco1 the results were Casp1 inh -5%, Casp7 inh -1%, HEK293 cAMP cs 25µM*, 15-hLO inh -1%, TSHR agonist inconclusive and ALOX15B inhib 14%.
`C=CCOC(=O)C1=C(C)NC(SC)=C(C#N)C1c1cccs1` (stereo not drawn) gave ALOX15B inhib 2%.
Screening O=C1S/C(=C/c2ccc(N3CCOCC3)o2)C(=O)N1Cc1ccc(F)cc1 returned ALOX15B inhib 1.3µM*.
`O=C(CSc1nnc(-c2ccc(Cl)cc2)n1Cc1ccco1)c1cccs1` gave Casp1 inh -2%, Casp7 inh -11%, HEK293 cAMP cs 16µM*, 15-hLO inh inconclusive, TSHR agonist inconclusive and ALOX15B inhib -17%.
For COc1cc(-c2ccc(N=Nc3ccc4c(S(=O)(=O)O)cc(S(=O)(=O)O)c(N)c4c3O)c(OC)c2)ccc1N=Nc1ccc2c(S(=O)(=O)O)cc(S(=O)(=O)O)c(N)c2c1O the results were Casp1 inh -4%, Casp7 inh -11%, HEK293 cAMP cs -16%, 15-hLO inh inconclusive, TSHR agonist -21% and ALOX15B inhib 25µM*.
For N#CC1=C(N)C(C#N)(C#N)C(c2cccnc2)C2CC(c3ccccc3)CC=C12 (stereo not drawn) the results were ALOX15B inhib -9%.
O=C(CSc1nc2ccc(S(=O)(=O)N3CCOCC3)cc2[nH]1)N1CCOCC1 was read as Casp1 inh -3%, Casp7 inh 1%, HEK293 cAMP cs 14%, 15-hLO inh 7.9µM*, TSHR agonist 1% and ALOX15B inhib -15%.
O=C/C=C/c1ccc(O)cc1 was read as Casp1 inh 3%, Casp7 inh 1%, 15-hLO inh 20% and ALOX15B inhib -6%.
For COc1cc(C(=O)Oc2ccccc2N)cc(OC)c1OC the results were Casp1 inh -2%, Casp7 inh 0%, HEK293 cAMP cs -1%[11.4 µM], 15-hLO inh 1%[11.4 µM], TSHR agonist 3.2µM* and ALOX15B inhib -6%.
